Reference: PubChem BioAssay (NCATS)
Records with an inconclusive call do not appear. A call without a number means that no potency is given here. The source made the active and inactive calls. Unless noted, the call rests on the fitted dose curve; in most records, active means well fitted activation curve with a large enough effect in the main read-out, with a control signal flat (not every such curve was filed as active); inconclusive means small, poorly fitted or top-dose-only effect, or effect the other way, or a change in a side signal; inactive means flat fitted curve, though single readings scatter.

Target: 3',5'-cyclic-AMP phosphodiesterase 4B (Homo sapiens) (UniProt Q07343)
Sequence (Q07343 whole entry, looked up): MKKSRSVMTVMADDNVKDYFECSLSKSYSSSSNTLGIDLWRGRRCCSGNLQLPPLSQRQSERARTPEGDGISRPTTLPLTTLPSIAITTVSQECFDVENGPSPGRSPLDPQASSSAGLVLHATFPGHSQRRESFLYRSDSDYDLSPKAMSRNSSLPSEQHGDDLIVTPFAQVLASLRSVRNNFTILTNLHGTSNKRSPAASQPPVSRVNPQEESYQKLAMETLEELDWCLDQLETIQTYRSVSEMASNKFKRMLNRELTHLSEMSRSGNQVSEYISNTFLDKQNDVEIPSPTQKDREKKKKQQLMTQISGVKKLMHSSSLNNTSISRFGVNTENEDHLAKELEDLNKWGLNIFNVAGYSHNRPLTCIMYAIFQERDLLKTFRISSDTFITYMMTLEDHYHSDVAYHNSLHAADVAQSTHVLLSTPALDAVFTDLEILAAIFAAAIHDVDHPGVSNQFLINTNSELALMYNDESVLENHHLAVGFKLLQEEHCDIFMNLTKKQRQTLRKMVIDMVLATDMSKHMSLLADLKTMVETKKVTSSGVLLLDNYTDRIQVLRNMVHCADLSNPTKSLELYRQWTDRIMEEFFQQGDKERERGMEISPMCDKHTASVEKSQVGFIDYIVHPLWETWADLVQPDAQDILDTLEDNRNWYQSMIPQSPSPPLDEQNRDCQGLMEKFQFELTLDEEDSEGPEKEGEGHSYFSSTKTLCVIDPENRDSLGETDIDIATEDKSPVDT
Test: qHTS Assay for Inhibitors of PDE-IV (AID 607)
Details: HEK293 ACTOne CNG channel cells, membrane potential fluorescence; series mostly up to 22.9 µM
How it was run: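 Cell-based read-out of cAMP via a modified cyclic nucleotide-gated channel and membrane potential dye (535/590 nm) in HEK293 cells expressing PDE4 endogenously. Compounds tested up to 22.9 uM final; 100 uM RO 20-1724 reference.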

Structure (SMILES) | outcome
O=c1c(O)c(-c2ccc(O)cc2)oc2cc(O)cc(O)c12 | inactive
O=c1cc(-c2ccc(O)cc2)oc2cc(O)cc(O)c12 | inactive
C[C@@H](O)[C@H]1C(=O)N2C(C(=O)O)=C(S[C@@H]3CN[C@H](C(=O)N(C)C)C3)[C@H](C)[C@H]12 | inactive
O=c1c(-c2ccc(O)cc2)coc2cc(O)ccc12 | inactive
CCN(CC)CCOC(=O)c1ccc(N)cc1 | inactive
CCN(CC)C(=O)c1ccc(O)c(OC)c1 | inactive
O=c1cc(-c2ccccc2)oc2cc(O)c(O)c(O)c12 | inactive
CC(=O)CCCCn1c(=O)c2c(ncn2C)n(C)c1=O | inactive
O=C(O)CCc1nc(-c2ccccc2)c(-c2ccccc2)o1 | inactive
O=C1C[C@@H](c2ccc(O)cc2)Oc2cc(O)cc(O)c21 | inactive
COCCCCC(=NOCCN)c1ccc(C(F)(F)F)cc1 | inactive
COc1ccc2c3c1OC1C[C@@H](O)C=C[C@@]31CCN(C)C2 (stereo partly specified) | inactive
CC(=O)c1ccc(S(=O)(=O)NC(=O)NC2CCCCC2)cc1 | inactive
CCN1CCC[C@H]1CNC(=O)c1cc(S(N)(=O)=O)ccc1OC | inactive
NC(N)=Nc1nc(CSCC/C(N)=N/S(N)(=O)=O)cs1 | inactive
CCCCC1C(=O)N(c2ccccc2)N(c2ccccc2)C1=O | inactive

Structure (SMILES) | outcome
CCCCCCCCCCCC1=C(O)C(=O)C=C(O)C1=O | inactive
O=c1cc(-c2ccccc2)oc2cc(O)cc(O)c12 | inactive
CC1(C)CCC2=C(O1)c1ccccc1C(=O)C2=O | inactive
NCCS | inactive
CCCNC(=O)NS(=O)(=O)c1ccc(Cl)cc1 | inactive
C[N+](C)(C)CC(=O)O | inactive
COc1cccc(-c2cc(=O)c3ccccc3o2)c1N | inactive
CCN(CC)CCNC(=O)c1ccc(N)cc1 | inactive
C[N+](C)(C)CCCCCC[N+](C)(C)C | inactive
c1cc(-c2sc(-c3ccncc3)c(-c3ccncc3)c2-c2ccncc2)ccn1 | inactive
Nc1ncnc2c1ncn2[C@@H]1O[C@@H](CO)[C@H](O)[C@H]1O | inactive
CC(C)OC(=O)C(C)(C)Oc1ccc(C(=O)c2ccc(Cl)cc2)cc1 | inactive
O=C1NC(=O)C(c2ccccc2)(c2ccccc2)N1 | inactive
COc1ccccc1N1CCN(CCCNc2cc(=O)n(C)c(=O)n2C)CC1 | inactive
O=C1NCC2(CCN(CCc3ccccc3)CC2)O1 | inactive
Clc1ccc(Cn2c(CN3CCCC3)nc3ccccc32)cc1 | inactive

Tested on: not listed separately
Test: Cellular Toxicity (caspase-3) HepG2 (AID 654; active means well fitted activation curve with a large enough effect; further: potency means the concentration at half of the fitted maximal effect;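 on caspase-3 activation: cells exposed to compound for 16 hours before reading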)
Details: HepG2 caspase-3 activation, luminescence; series mostly up to 92.2 µM
How it was run: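 Cells plated 5 hr at 37 °C, compound added, incubated 16 hr at 37 °C. Caspase-Glo 3/7 reagent followed, 20 min at room temperature, then luminescence read. Activation scored as signal increase; AC50 from Hill fit.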

Structure (SMILES) | Potency
O=c1c(O)c(-c2ccc(O)cc2)oc2cc(O)cc(O)c12 | inactive
O=c1cc(-c2ccc(O)cc2)oc2cc(O)cc(O)c12 | inactive
O=c1c(-c2ccc(O)cc2)coc2cc(O)ccc12 | inactive
CC/C(=C(\c1ccccc1)c1ccc(OCCN(C)C)cc1)c1ccccc1 | 50.1 µM (active)
O=C(O)c1cc(O)c2c(c1)C(=O)c1cccc(O)c1C2=O | inactive
CC(=O)c1ccc(S(=O)(=O)NC(=O)NC2CCCCC2)cc1 | inactive
CC(=O)O[C@]1(C(C)=O)CC[C@H]2[C@@H]3C=C(Cl)C4=CC(=O)[C@@H]5C[C@@H]5[C@]4(C)[C@H]3CC[C@@]21C | inactive
CCn1cc(C(=O)O)c(=O)c2ccc(C)nc21 | inactive
O=C(O)Cc1cccc2ccccc12 | inactive
CCCCC1C(=O)N(c2ccccc2)N(c2ccccc2)C1=O | inactive
CN(C)CCC(c1ccccc1)c1ccccn1 (stereo unspecified) | inactive
CCCNC(=O)NS(=O)(=O)c1ccc(Cl)cc1 | inactive
CC1=C(/C=C/C(C)=C/C=C/C(C)=C/C(=O)Nc2ccc(O)cc2)C(C)(C)CCC1 | 31.6 µM (active)
O=c1[nH]cnc2c1ncn2[C@H]1CC[C@@H](CO)O1 | inactive
O=C1NC(=O)C(c2ccccc2)(c2ccccc2)N1 | inactive

Tested on: not listed separately
Test: Cellular Toxicity (caspase-3) Jurkat (AID 655; active means well fitted activation curve with a large enough effect;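 further: cells exposed to compound for 16 h at 37 °C before reading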)
Details: Jurkat caspase-3 activation, luminescence, DMSO = 0%, tamoxifen = 100%; at 92.2 µM (top of the series)
How it was run: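 Jurkat cells (5000/well) in complete medium were treated with compounds for 16 hr at 37 °C, then Caspase-Glo 3/7 luminescence was read after 20 min at room temperature. Data normalized to DMSO (basal) and 100 uM tamoxifen (100%); AC50 from Hill fit.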

Structure (SMILES) | caspase-3 activation
O=c1c(O)c(-c2ccc(O)cc2)oc2cc(O)cc(O)c12 | 1.17% (inactive)
O=c1cc(-c2ccc(O)cc2)oc2cc(O)cc(O)c12 | 8.24% (inactive)
O=c1c(-c2ccc(O)cc2)coc2cc(O)ccc12 | -7.71% (inactive)
O=C(O)c1cc(O)c2c(c1)C(=O)c1cccc(O)c1C2=O | -6.3% (inactive)
CC(=O)c1ccc(S(=O)(=O)NC(=O)NC2CCCCC2)cc1 | 0.00348% (inactive)
CC(=O)O[C@]1(C(C)=O)CC[C@H]2[C@@H]3C=C(Cl)C4=CC(=O)[C@@H]5C[C@@H]5[C@]4(C)[C@H]3CC[C@@]21C | 11.6% (inactive)
CCn1cc(C(=O)O)c(=O)c2ccc(C)nc21 | 0.304% (inactive)
O=C(O)Cc1cccc2ccccc12 | 1.08% (inactive)
CCCCC1C(=O)N(c2ccccc2)N(c2ccccc2)C1=O | 0.354% (inactive)
CN(C)CCC(c1ccccc1)c1ccccn1 (stereo unspecified) | 1.03% (inactive)
CCCNC(=O)NS(=O)(=O)c1ccc(Cl)cc1 | -0.0991% (inactive)
CC1=C(/C=C/C(C)=C/C=C/C(C)=C/C(=O)Nc2ccc(O)cc2)C(C)(C)CCC1 | -0.319% (active)
O=c1[nH]cnc2c1ncn2[C@H]1CC[C@@H](CO)O1 | 3.7% (inactive)
O=C1NC(=O)C(c2ccccc2)(c2ccccc2)N1 | 1.33% (inactive)
